esBAF inh: SWI/SNF esBAF complex inhibition. mouse ES cells, Bmi1-luciferase knock-in reporter, 24 h; 100% = twice the neutral-well signal. reporter increase, % at 12.5 µM. 2% of 350,000 active; in the data active means activation above about 40%;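 further: 0% = median of the plate's neutral control wells and 100% = double that signal; a rise in the Bmi1 reporter signal indicates esBAF inhibition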
697 NFkB inh: inhibitors of the PMA/ionomycin-induced NF-kB reporter in 697 B cells | AID 435022 | inhibition, % at 4 µM | 697 B-cell NF-kB luciferase reporter, 16 h | 0.33% of 330,000 active; in the data active means inhibition above about 35%
Jurkat NFkB inh: inhibitors of the PMA/ionomycin-induced NF-kB reporter in Jurkat cells; 0.53% of 330,000 active; PMA/ionomycin-induced NF-kB luciferase reporter, luminescence; inhibition, % at 4 µM; in the data active means inhibition above about 50%
Gli-Sufu block: Gli-Sufu pathway antagonism; Sufu-KO-LIGHT fibroblasts, Gli luciferase reporter luminescence; 0.74% of 340,000 active; inhibition, % at 5 µM;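 active means inhibition above about 55%, limit read from the data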;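 further: 0% = DMSO-treated cells and 100% = wells with medium but no cells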
SMARCA2 act: SMARCA2 function activation, primary screen; MG213 cells, MMTV-luciferase reporter, dexamethasone, overnight; activation, % at 9.1 µM; 1% of 370,000 active; in the data active means activation above about 7.8%;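 further: 0% = vehicle wells and 100% = reference activator wells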
Jurkat NFkB conf: inhibitors of the PMA/ionomycin-induced NF-kB reporter in Jurkat cells, retest; shares compounds with Jurkat NFkB inh; Jurkat NF-kB luciferase, 16 h; inhibition, % at 4 µM; 27% of 2,700 active;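 active means inhibition reaching about 45% at 4 µM in either replicate, limit read from the data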;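 further: plate controls were PMA/ionomycin stimulated DMSO wells for no effect and unstimulated DMSO wells for full effect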
* = called active by the depositor; nt = no result given. An excerpt weighted towards active compounds, which were near 3.3% of everything screened.

SMILES | esBAF inh | 697 NFkB inh | Jurkat NFkB inh | Gli-Sufu block | SMARCA2 act | Jurkat NFkB conf
COc1ccccc1NC(=O)Nc1ccc2c(c1)C(=O)N(C)C[C@@H](OC)[C@@H](C)CN(C)[C@@H](C)CO2 | -1 | nt | nt | nt | nt | nt
COC(=O)C[C@@H]1CC[C@H]2[C@H](COc3ccc(NC(=O)c4cc(C)on4)cc3C(=O)N2C)O1 | 9 | nt | nt | nt | nt | nt
Cc1ccc(Nc2nc(C)nc3c2oc2ccccc23)cc1 | nt | -20 | 4 | 1 | -2 | nt
O=C(COc1ccccc1)Nc1cccc(-c2nc3cc4ccccc4cc3[nH]2)c1 | 6 | -155 | -231 | -84 | 2 | -120
C[C@@H]1CCCCO[C@H](CN(C)C)[C@H](C)CN([C@H](C)CO)C(=O)c2cc(NC(=O)Nc3ccc4c(c3)OCO4)ccc2O1 | -6 | nt | nt | nt | nt | nt
COc1ccc(-c2c(-c3cc(OC)c(OC)c(OC)c3)noc2C)cn1 | -48 | -45 | 66* | 30 | nt | 34
CCOc1ccc(-c2cn3ccccc3n2)cc1 | nt | -197 | -153 | -79 | 5 | -62
COc1ccc(Nc2nc(-c3sc(C)nc3C)cs2)cc1 | 24 | -70 | 51* | 28 | -2 | 42
C[C@H]1CN([C@@H](C)CO)C(=O)c2cccc(NC(=O)NC3CCCCC3)c2O[C@H]1CN(C)S(=O)(=O)c1ccc(F)cc1 | -5 | nt | nt | nt | nt | nt
CC=Cc1ccc2n(c1=O)C[C@H]1[C@H](CO)[C@@H](C(=O)NCC)[C@@H]2N1C(=O)C1CC1 (mixture of isomers) | 1 | nt | nt | nt | nt | nt
CN(C)c1ccc(N/C=C/C(=O)c2ccccc2)cc1 | nt | -100 | -171 | -49 | 4 | -49
COc1ccc(-c2c(C)nc3c(-c4ccc(F)cc4)cnn3c2N)cc1 | 33 | -207 | -183 | -9 | 2 | -73
Cc1ccc(CNC(=O)CN(c2ccc(C)cc2)S(=O)(=O)c2c(C)nn(C)c2C)cc1 | -2 | 5 | 4 | 11 | 1 | nt
COc1ccccc1NC(=O)CCNS(=O)(=O)c1ccc2[nH]c(=O)oc2c1 | -15 | -2 | 5 | -15 | -1 | nt
COc1cc(SC)ccc1C(=O)Nc1ccccn1 | nt | -221 | -166 | -96 | 2 | -96
C[C@@H]1CN([C@@H](C)CO)C(=O)c2cc(NC(=O)Nc3ccc(C(F)(F)F)cc3)ccc2O[C@@H]1CN(C)C(=O)Nc1ccc(C(F)(F)F)cc1 | 2 | nt | nt | nt | nt | nt
COc1ccc(C2C(C(=O)N3CCN(c4ccccn4)CC3)CCC(=O)N2c2ccc(OC)cc2)cc1 (stereo not drawn) | nt | 24 | 9 | 20 | -1 | nt
CCOC(=O)C1(CCOc2ccccc2)CCN(Cc2ccc(OC)c(O)c2)CC1 | 7 | -22 | 1 | 26 | -4 | nt
Cc1ccc(O)c(NC(=O)C2CC(c3c(F)cccc3Cl)=NO2)c1 (stereo not drawn) | 9 | -15 | 51* | 8 | 3 | 14
C[C@H](CO)N1C[C@H](C)[C@@H](CN(C)CC2CC2)Oc2ccc(NC(=O)Nc3ccc(F)cc3)cc2CC1=O | 0 | nt | nt | nt | nt | nt
C/C(=N\NC(=O)c1cc(-c2cccs2)nc2ccccc12)c1ccccn1 | -60 | 25 | 55* | 93* | -1 | 14
CCCNC(=O)N(C)C[C@@H]1Oc2cc(-c3ccccc3F)ccc2S(=O)(=O)N([C@@H](C)CO)C[C@@H]1C | 1 | nt | nt | nt | nt | nt
COc1cccc(-c2cc(C(=O)Nc3cc(C)n(Cc4ccc(Cl)cc4)n3)no2)c1 | -2 | 28 | 61* | -3 | -5 | 42
N/C(=N\OC(=O)c1ccccc1Cl)c1ccccc1 | -32 | -235 | -217 | -93 | 4 | -99
COc1ccc(NC(=O)CC2CCCCC2)cc1OC | 29 | -13 | -37 | -7 | 2 | nt
SMILES | esBAF inh | 697 NFkB inh | Jurkat NFkB inh | Gli-Sufu block | SMARCA2 act | Jurkat NFkB conf
O=C(Nc1nc2c(s1)CCCC2)c1ccc(Br)s1 | 11 | -221 | -190 | -52 | -2 | -105
C[C@@H]1CN([C@H](C)CO)C(=O)c2cc(NC(=O)Nc3ccc(F)cc3)ccc2O[C@H]1CN(C)S(=O)(=O)c1cccs1 | -1 | nt | nt | nt | nt | nt
COc1cccc(-c2cnc3c(NC=O)cc(-c4cc(OC)c(OC)c(OC)c4)cn23)c1 | 6 | nt | nt | nt | -1 | nt
COc1cccc(C(=O)N(c2ccc(OC)cc2OC)C2C=CS(=O)(=O)C2)c1 (stereo not drawn) | -5 | 16 | -12 | 3 | -1 | nt
CCc1ccccc1NC(=S)N1N=CCC1c1ccccc1 (stereo not drawn) | 12 | 0 | -19 | -12 | -1 | nt
Cc1noc(C)c1S(=O)(=O)Nc1cccc2c1O[C@@H](CN(C)S(=O)(=O)c1cn(C)cn1)[C@@H](C)CN([C@@H](C)CO)C2=O | -1 | nt | nt | nt | nt | nt
CCCNC(=O)N[C@H]1C=C[C@H](CC(=O)N2CCN(C)CC2)O[C@@H]1CO | 1 | nt | nt | nt | nt | nt
CC(C)OC(=O)N(C)C[C@H]1OCc2ccccc2-c2c(n(C)c3ccccc23)C(=O)N([C@@H](C)CO)C[C@@H]1C | -7 | nt | nt | nt | nt | nt
